The term inhibition denotes the change of the read-out against control, counted positive when it falls.

Out of some 290,000 compounds screened, about 1,800 (0.62%) were called active. The sample as a whole holds a higher share of actives than the screen did. A number with no mark means an inactive call. Cut-off read from the data, not from the text of the source: active = inhibition above about 50%; inactive = the rest.

This passage reports inhibition results from PubChem BioAssay AID1566 (Sanford-Burnham Center for Chemical Genomics, 2009).

The test can be described thus: NOD2 signaling inhibitors, cell-based, luminescence, uHTS, HEK293 (AID 1566). The conditions noted are these: HEK293 NOD2/NF-kB luciferase reporter, at 4 µM, hits give high values. (In general: In a reporter assay the amount or activity of a reporter protein is the signal.)
Take `CCN(CC)C(=O)C1CCCN(Cc2ccccc2)C1` (stereo unspecified): the inhibition was -6.7%.
For `COc1ccc(NS(=O)(=O)c2ccc3c(c2)OCCO3)cc1OC` the value was 52.2% (active).
For `CC(C)Cc1nc(N2CCN(C(=O)c3ccco3)CC2)c(C#N)c2c1CCCC2` the value was 23.8%.
For the compound `O=C(CNC(=O)C1COc2ccccc2O1)N/N=C/c1ccc(O)cc1O` (stereo unspecified), the inhibition was 8.2%.
`CCCCC(CC)CNC(=O)c1cc2ccccc2c(=O)o1` (stereo unspecified): the inhibition was 9.7%.
`OCCN1CCN(Cc2cc(Cl)c3cccnc3c2O)CC1`: the inhibition is -47.1%.
For `Cc1occc1-c1nnc(SCC(=O)O)n1-c1ccccc1`, the inhibition was -13.8%.
Regarding `CCN1CCN(S(=O)(=O)c2cc(OCC(=O)NC3CCCCC3)c(C)cc2Cl)CC1`, the inhibition is 35.8%.
For `CCN(CC(=O)N(CC(C)C)c1c(N)n(CC(C)C)c(=O)[nH]c1=O)Cc1nc2ccccc2c(=O)[nH]1` the value was 13.4%.
For `CC(=O)Nc1ccc(NC(=O)c2sc(-c3ccccc3)nc2C)cc1` the value was 19.3%; for `Cc1cccc(C2(c3cccc(C)c3)CC2C(=O)Nc2ccc([N+](=O)[O-])cc2O)c1` (stereo unspecified), 48.8%.
As to `CC1(C)CC(N2CCCCC2)=CC(=[N+]2CCCCC2)C1`, the inhibition was 44.9%.
For `O=C(Nc1nc2c(F)cc(F)cc2s1)c1ccccn1`, the inhibition was 38.3%.
With `COc1ccccc1C(=O)N1CCN(c2cccc(Cl)c2)CC1` the figure was 3.1%; with `C#CC(=O)N(c1ccc(OC)cc1OC)C(C(=O)NC1CCCC1)c1cccs1` (stereo unspecified), 62% (active).
For `O=C(CSc1nn(-c2ccc(F)cc2)c(=S)s1)N1CCN(C(=O)c2ccco2)CC1` the value was 4.8%; for `CCCCc1c(C)nc2ccc(Br)cc2c1SCCC#N`, 18%; for `Cc1ccc2[nH]cc(/C=C/c3cc[n+](C)cc3)c2c1`, 48%.
With `COc1ccc(CNCCNC(=O)c2nonc2N)cc1OC` the figure was 11.4%; with `COc1ccc(NC(=O)C23CC4CC(C2)CC(n2cnc(Br)n2)(C4)C3)cc1OC`, -17.8%.
As for `CCc1nc(SCC(=O)N2CCCc3ccccc32)c2oc3ccccc3c2n1`, the inhibition is 37%.
For `CCOC(=O)Cc1csc(NS(=O)(=O)c2cc(Cl)ccc2Cl)n1` the value was -18.2%.
`Cc1ccc(S(=O)(=O)c2c(N)n(CCN3CCOCC3)c3nc4ccccc4nc23)cc1C`: the inhibition is -39.8%.
`O=C(NCCc1ccc(Cl)cc1)C1CCCN1C(=O)Nc1ccccc1` (stereo unspecified): the inhibition was 13.4%.
For `CCCc1cc(C(=O)Nc2ccc(C(=O)c3ccc(C)cc3)cc2)n(C)n1` the value was 23.6%; for `COC(=O)N/N=C/c1ccc([N+](=O)[O-])o1`, -0.6%.
For `CC(C)CN1CCNC(=O)C1CC(=O)NCCCN1CCCc2ccccc21` (stereo unspecified) the value was 3%; for `O=C(c1ccccc1)c1coc2c1C(=O)c1ccccc1C2=O`, 28.9%; for `O=C(O)CSc1cc(NS(=O)(=O)c2ccc(Br)cc2)c2ccccc2c1O`, 57.2% (active).
For `Cc1ccc(C)c(NC(=O)CCN2C(=O)c3ccccc3C2=O)c1` the value was -5.3%.
As to `O=C(NCc1ccon1)C1CCC(=O)N(CCc2ccc(Cl)cc2)C1` (stereo unspecified), the inhibition is 6.3%.
For `Cc1ccc(C(=O)NC(=S)NNS(=O)(=O)c2ccc(C)cc2)cc1` the value was 7.8%; for `Cc1nc(N2CCN(C(=O)CCC(=O)O)CC2)c2c(C)c(C)sc2n1`, 13.1%; for `CCC(CNc1cc(OC)cc2cccnc12)NC1CCCCC1` (stereo unspecified), 74.6% (active).
For `COc1cc(OC)c(OC)cc1/C=C1/Cc2ccccc2C1=O` the value was 26.6%; for `CCN1CCN(C2=C(NS(=O)(=O)c3ccc(C)cc3)C(=O)c3ccccc3C2=O)CC1`, 38%; for `Cc1cc(Br)c(S(=O)(=O)NCc2ccncc2)cc1C`, 48.6%.
Turning to `COc1ccc(-c2csc(NC(=O)Cc3cc(OC)c(OC)c(OC)c3)n2)cc1OC`, the inhibition is 22.7%.
With `COCCn1c(C)cc(C2=NNC(=Nc3ccccc3F)SC2)c1C`, the inhibition was 61.6% (active).
For the compound `COc1ccc(-n2c(=O)c(CCC(=O)N(C)Cc3ccccc3C)nc3ccccc32)cc1`, the inhibition was 0.2%.
As to `CCOc1ccccc1/C=N/Nc1ccccc1[N+](=O)[O-]`, the inhibition was -58%.
On to `CS(=O)(=O)N(CC(=O)Nc1cccc(Cl)c1)c1ccccc1Cl`, for which the inhibition was -11.8%.
For `Cc1ccc(S(=O)(=O)N2CCN3CCCC3C2)cc1` (stereo unspecified) the value was 17.2%.
For `N#CC1=C(SCC(=O)NC2CC2)NC(=O)C(C#N)C12CCCCC2` (stereo unspecified) the value was -1.6%; for `O=C(CN1CCN(C(c2ccccc2)c2ccccc2)CC1)Nc1ccc(N2CCOCC2)cc1`, 6.9%; for `Cc1cc(/C=C2/C(=O)NN(c3ccccc3)C2=O)c(C)n1-c1cccc(O)c1`, -42.2%.
As for `COc1ccc(C(=O)N/N=C/c2c(CO)cnc(C)c2O)cc1`, the inhibition was -27.8%.
For `O=C(Nc1ccc2ccccc2n1)Nc1ccccc1F` the value was -1.1%; for `CCC(CC)COC(=O)C1=C(C)NC(=O)NC1c1cc(OC)ccc1OC` (stereo unspecified), -2%; for `COc1cccc(-c2nc3c(c(SCC(=O)N4CCOCC4)n2)Cc2c(CO)cnc(C)c2O3)c1`, 52.5% (active).
Take `Cc1ccc(-c2cn3cc(C)ccc3n2)cc1`: the inhibition is 71.8% (active).
For `COc1ccc(CN(Cc2nc3ccccc3c(=O)[nH]2)C(=O)c2ccco2)cc1` the value was 6.4%; for `Cc1c(CCC(=O)O)c(=O)oc2c(C)c(OCc3cc4c(cc3Cl)OCO4)ccc12`, 35%; for `Cc1noc(C)c1C(=O)NCc1ccccc1`, 16.6%.
As for `CN(Cc1cccnc1)C(=O)c1cc(COc2ccc3c(c2)CCCC3)on1`, the inhibition is -14.6%.
`CCOc1ccccc1-n1c(SCC(=O)N2CCOCC2)nc2ccccc2c1=O`: the inhibition is 24.9%.
For `CCn1c(=O)c(=O)[nH]c2cc(C(=O)NC(C)c3ccc(S(N)(=O)=O)cc3)ccc21` (stereo unspecified) the value was -19.7%; for `COCCn1c(C)cc(C2=NNC(=Nc3ccccc3)SC2)c1C`, -146%.
Take `Cc1cccc(Nc2nc(N)nc(CSC(=S)N3CCOCC3)n2)c1`: the inhibition is -21.1%.
`O=C(CCc1nnc(CCCCc2ccccc2)o1)NCCc1cccnc1`: the inhibition was 24.2%.
Consider `CC(C)Cc1nc(N2CCN(C(=O)c3ccco3)CC2)c(C#N)c2c1CCC2`, for which the inhibition was 13.3%.
For the compound `Cc1csc(SCc2nnc(-c3ccc(Cl)cc3)o2)n1`, the inhibition is -134%.
As to `O=C(NN/C(=N/S(=O)(=O)c1ccc(Cl)cc1)c1ccccc1)c1cccc(Cl)c1`, the inhibition was -51.7%.
On to `CC(C)Cc1cc(C(=O)N2CCCC(C(=O)c3cc(F)ccc3F)C2)n(C)n1` (stereo unspecified), for which the inhibition was 23.7%.
With `CC(=O)c1c(C)[nH]c(C(=O)OCC(=O)Nc2ccc(Cl)cc2[N+](=O)[O-])c1C` the figure was 51% (active); with `C=CCNC(=S)NNC(=O)COc1ccc2cc(Br)ccc2c1`, -39.9%; with `CC(=O)Oc1cccc(NC(=O)c2ccc3c(c2)C(=O)N(CC(C)C)C3=O)c1`, -7.8%.
With `COc1ccc(NC(=O)c2cc([N+](=O)[O-])ccc2N2CCCCC2)cc1` the figure was -14.3%.
`COc1ccccc1NC(=O)CSC1=NC(=O)C(Cc2ccccc2)C(=O)N1` (stereo unspecified): the inhibition is -3%.
On to `Cc1ccc(C(=O)Nc2cnc3ccccc3c2)cc1`, for which the inhibition was 54.2% (active).
For `CC(C)NC(=O)NC(=O)COC(=O)c1c2c(nc3ccccc13)CCC2`, the inhibition was 51.1% (active).
With `CCOC(=O)C1CCN(C(=O)CS(=O)(=O)Cc2nc(-c3ccccc3Cl)oc2C)CC1` the figure was 17.3%; with `Cc1ccccc1-n1c(SC2CCOC2=O)nnc1-c1ccncc1` (stereo unspecified), 51.5% (active); with `COc1ccc(-n2cnnc2SCC(=O)c2ccc(S(=O)(=O)N3CCOCC3)cc2)cc1`, 2.6%.
On to `COc1ccc(/C=C2\CCC/C(=C\C=N\N(C)C)C2=O)cc1`, for which the inhibition was -25.5%.
`Cc1ccc(-n2nnc3c(=O)n(CC(=O)NCc4ccco4)cnc32)cc1`: the inhibition was 17.7%.
Consider `Cc1ccc(NC(=O)C2SC(=Nc3ccccc3)C(C(=O)Nc3ccc(Cl)cc3)=C2N)cc1` (stereo unspecified), for which the inhibition is -14.9%.
For `Cc1cc(Cl)ccc1OCC(=O)Nc1ccncc1` the value was 39.3%.
In the case of `Cc1ccc(C(=O)N/N=C\c2ccc([N+](=O)[O-])o2)cn1`, the inhibition is 36%.
As to `COc1ccc(S(=O)(=O)N(CC(=O)N2CCN(C)CC2)c2ccc(C)cc2)cc1Br`, the inhibition is -9.5%.
For the compound `CCOC(=O)N1CCN(Cc2cc(Cl)c3cccnc3c2O)CC1`, the inhibition is 11.2%.
With `CC(=O)c1c(C)[nH]c(C(=O)Nc2nc(-c3ccc(Cl)cc3)cs2)c1C` the figure was 31.2%; with `O=C1CCCN1CCCNS(=O)(=O)c1ccc(Br)cc1`, 6.2%.
Turning to `C=CCSc1nc2sc(C)c(C)c2c(=O)[nH]1`, the inhibition was 7.9%.
Take `NC(=O)CSc1nnc(-c2ccccc2Br)n1-c1cccc(C(F)(F)F)c1`: the inhibition was 5.9%.
In the case of `Cc1ccc(NC(=O)c2cc(C)n(-c3cccc(C)c3)c2C)cc1`, the inhibition was -26.4%.
For `N#CC12CCCCC1CC1CCCCC1(C#N)N2N` (stereo unspecified) the value was 1.8%.
For `Cc1n(Cc2ccccc2)c2ccccc2[n+]1Cc1ccccc1` the value was 22%; for `O=c1[nH]c(C2CCCN(S(=O)(=O)c3ccccc3)C2)nc2c1nnn2Cc1ccc2c(c1)OCCO2` (stereo unspecified), 21.7%.
With `CCCn1c(=O)c(C(=O)Nc2cnccn2)c(O)c2ccccc21`, the inhibition is -10.4%.
For `COc1ccc(-c2cc(-c3ccc(Cl)cc3)c(C#N)c(SCC(=O)O)n2)cc1` the value was 62.5% (active); for `O=c1oc2ccc(Cl)cc2cc1-c1nnc(Nc2cccc(C(F)(F)F)c2)s1`, 9%; for `Nc1ncc(-c2ccccc2)c(-c2ccc(OCc3ccccc3)cc2O)n1`, 13.4%.
With `Cc1ccc(NC(=S)N2CCC(NC(=O)c3ccc(C)cc3)CC2)cc1`, the inhibition is -13.6%.
As for `CCOC(=O)CSc1nc(Nc2ccc3c(c2)OCO3)c2ccccc2n1`, the inhibition is 85.7% (active).
For `COc1ccc(C2C(C(=O)c3ccco3)=C(O)C(=O)N2CCCn2ccnc2)c(OC)c1` (stereo unspecified) the value was -6.9%.
With `COc1ccc(-n2ncc3c(N4CCC(C(N)=O)CC4)ncnc32)cc1`, the inhibition was -46.4%.
With `CCOC(=O)c1[nH]c2ccc(OCC)cc2c1NC(=O)CN1CCC2(CC1)OCCO2` the figure was -2.2%; with `Cc1ccc(C(=O)Nc2cc3ccccc3oc2=O)cc1`, 69.7% (active); with `CCOC(=O)c1ccc(CC(=O)c2ccc(O)c(O)c2O)o1`, 8.3%.
With `CCOc1ccccc1NC(=S)N(CCN(C)C)C(C)c1ccncc1` (stereo unspecified) the figure was -15.1%.
